This is an account of results in PubChem BioAssay (NCATS).

Inconclusive results are not listed. Calls of active or inactive are those of the source. Unless noted, calls come from the whole dose curve.

In assay [1] the target is Glucocorticoid receptor (Homo sapiens) (UniProt P04150). In words: qHTS assay for small molecule agonists of glucocorticoid receptor signaling (AID 588532; active = well fitted curve in the direction sought with a large enough effect in the signal ratio, with a control signal flat; the % refers to the signal ratio;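 note: 100% = dexamethasone at 0.1 µM and 0% = DMSO only wells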). The settings on record: HeLa MMTV-bla, beta-lactamase ratio, agonist, 18 h; stronger effect = higher value; percent of dexamethasone control, DMSO zero. In outline: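 Stimulation of a glucocorticoid response element-driven beta-lactamase gene was measured in HeLa cells. Responses were scaled between DMSO basal and 0.1 uM dexamethasone, then fitted for half-maximal stimulation.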
Sequence of Glucocorticoid receptor (Homo sapiens) (P04150 whole entry, looked up): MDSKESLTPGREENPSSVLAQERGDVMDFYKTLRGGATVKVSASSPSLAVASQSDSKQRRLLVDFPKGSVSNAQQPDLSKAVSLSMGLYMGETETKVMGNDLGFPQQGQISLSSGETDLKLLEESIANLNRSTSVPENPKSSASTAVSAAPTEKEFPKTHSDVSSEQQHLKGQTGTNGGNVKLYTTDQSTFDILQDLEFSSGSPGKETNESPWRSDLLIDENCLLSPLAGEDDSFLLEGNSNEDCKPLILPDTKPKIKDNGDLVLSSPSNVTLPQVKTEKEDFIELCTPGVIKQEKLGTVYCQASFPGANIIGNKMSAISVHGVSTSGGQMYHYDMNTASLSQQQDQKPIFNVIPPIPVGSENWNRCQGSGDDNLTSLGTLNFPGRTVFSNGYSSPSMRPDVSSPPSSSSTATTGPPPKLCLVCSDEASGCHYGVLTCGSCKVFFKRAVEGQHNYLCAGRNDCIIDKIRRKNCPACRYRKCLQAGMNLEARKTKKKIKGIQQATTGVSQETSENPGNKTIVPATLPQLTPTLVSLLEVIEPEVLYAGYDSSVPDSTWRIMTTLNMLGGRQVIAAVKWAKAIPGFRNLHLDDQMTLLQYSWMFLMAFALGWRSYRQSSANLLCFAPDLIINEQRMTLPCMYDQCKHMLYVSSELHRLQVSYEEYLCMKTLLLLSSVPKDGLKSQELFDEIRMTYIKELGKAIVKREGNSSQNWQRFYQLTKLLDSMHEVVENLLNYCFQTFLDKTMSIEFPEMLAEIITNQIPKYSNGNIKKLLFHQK
A general note: qHTS replaces the single test concentration by a dilution series.

Assay [2] shares this target. As to the kind of experiment: qHTS assay for small molecule antagonists of glucocorticoid receptor signaling (AID 588533; active = well fitted inhibition curve with a large enough effect in the signal ratio, with a control signal flat, not every such curve was filed as active; the % refers to the signal ratio;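 note: cells stimulated with 2 nM dexamethasone as agonist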; note: potency is the fitted concentration of half-maximal effect). The settings on record: HeLa MMTV-bla, GRE beta-lactamase ratio, antagonist mode, 18 h; series mostly up to 76.8 µM. In outline:
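Antagonist-mode qHTS: compound titrations added to GRE-bla HeLa cells, then dexamethasone 2 nM final; 18 h, 37 C. CCF4 FRET fluorescence normalized to dexamethasone and DMSO; IC50 from Hill fit.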

Assay [3] concerns the target Vitamin D3 receptor (Homo sapiens) (UniProt P11473). In words: qHTS assay for small molecule antagonists of vitamin D receptor signaling (AID 588541).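 Note: receptor activated by calcitriol during compound treatment; % is set by controls: 0 for no effect and ±100 for the full control effect.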 The conditions noted are these: HEK293T VDR-UAS-bla, beta-lactamase ratio, antagonist mode; series mostly up to 76.7 µM. An outline of the steps: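 VDR-UAS-bla HEK293T cells (2000/well, 2% charcoal-stripped FBS) were treated with titrated compounds plus 1-alpha,25-dihydroxyvitamin D3 (50 nM or 3 nM final) for 16 h at 37 C. CCF4 beta-lactamase fluorescence was read; Hill fits gave IC50.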

Assay [4] shares this target. In words: qHTS assay for small molecule agonists of vitamin D receptor signaling (AID 588543).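 Note: 0% = DMSO basal and 100% = reference agonist control.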 The conditions noted are these: HEK293T VDR-UAS-bla, beta-lactamase ratio, 16 h; series mostly up to 76.8 µM. An outline of the steps:
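Agonist-mode beta-lactamase reporter: HEK293T VDR-UAS-bla cells in charcoal-stripped 2% FBS, compound series 16 h 37 C, CCF4 2 h RT. EC50 from Hill fit, scaled against DMSO and 50 nM calcitriol control.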

In assay [5] the target is Retinoic acid receptor RXR-alpha (Homo sapiens) (UniProt P19793). As to the kind of experiment: qHTS assay for small molecule agonists of retinoid X receptor alpha signaling (AID 588544).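 Note: 0% = DMSO basal wells and 100% = reference agonist.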 The settings on record: HEK293T RXRa-UAS-bla, beta-lactamase reporter, 18 h; series mostly up to 76.7 µM.
Sequence of Retinoic acid receptor RXR-alpha (Homo sapiens) (P19793 whole entry, looked up): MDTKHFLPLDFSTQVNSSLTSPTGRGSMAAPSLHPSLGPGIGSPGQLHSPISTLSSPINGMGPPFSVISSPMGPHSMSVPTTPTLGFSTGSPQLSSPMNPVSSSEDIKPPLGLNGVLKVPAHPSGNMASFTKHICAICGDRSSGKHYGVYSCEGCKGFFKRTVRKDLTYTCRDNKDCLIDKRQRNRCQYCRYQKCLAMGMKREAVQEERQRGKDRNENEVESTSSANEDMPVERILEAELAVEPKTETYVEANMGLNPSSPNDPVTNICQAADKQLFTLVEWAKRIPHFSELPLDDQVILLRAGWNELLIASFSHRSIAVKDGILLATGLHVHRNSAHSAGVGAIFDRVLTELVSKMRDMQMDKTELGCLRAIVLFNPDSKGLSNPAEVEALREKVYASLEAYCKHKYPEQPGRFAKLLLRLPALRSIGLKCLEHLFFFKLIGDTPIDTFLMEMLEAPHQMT
For assay [6], the target named is Thyroid hormone receptor beta (Homo sapiens) (UniProt P10828). In words: qHTS assay for small molecule agonists of thyroid hormone receptor beta signaling (AID 588545). The conditions noted are these: TR-UAS-bla GripTite HEK 293, beta-lactamase ratio, agonist mode, 18 h; series mostly up to 76.7 µM. In outline:
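Cells (2500/well) were seeded, incubated 4 hrs at 37 C, dosed with a compound series, incubated 18 hrs, loaded with CCF4 dye for 2 hrs at RT, then read for fluorescence. Data were scaled between DMSO (0%) and 10 nM T3 (100%).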

Assay [7] can be described thus: qHTS assay for small molecule antagonists of retinoid X receptor alpha signaling (AID 588546; active = well fitted inhibition curve with a large enough effect in the signal ratio, with a control signal flat, not every such curve was filed as active; the % refers to the signal ratio;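 note: cells stimulated with 9-cis-retinoic acid as agonist; % is set by controls: 0 for no effect and ±100 for the full control effect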). The settings on record: HEK293T RXRa-UAS-bla, beta-lactamase ratio, antagonist mode; measured here: W530 green channel, cytotoxicity proxy. In outline: (§1)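 Beta-lactamase reporter inhibition, read as CCF4 fluorescence ratio (ex 405, em 460/530 nm) after 2 h at RT. HEK293T UAS-bla cells, 2500/well, were stimulated with 9-cis-RA at 500 or 100 nM final alongside test compound for 18 h at 37 C.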

Assay [8] concerns the target Retinoic acid receptor RXR-alpha (Homo sapiens) (UniProt P19793). The assay is described as above. The conditions noted are these: HEK293T RXRa-UAS-bla, beta-lactamase ratio, antagonist mode. An outline of the steps:
as §1

Assay [9] can be described thus: qHTS assay for small molecule activators of the p53 signaling pathway (AID 651743; active = well fitted activation curve with a large enough effect in the signal ratio, not every such curve was filed as active; the % refers to the signal ratio; note: potency is the fitted concentration of half-maximal effect; for activation: % of control where 0% means no effect). The settings on record: HCT-116 p53RE-bla, beta-lactamase FRET ratio, 16 h; activation: stronger effect = higher value. An outline of the steps: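 p53RE-bla HCT-116 cells with a stably integrated beta-lactamase reporter under p53 response elements were plated, rested 5 hours at 37 C/5% CO2, then exposed to compounds in DMSO for 16 hours at 37 C. LiveBLAzer B/G FRET substrate was read after 2 hours at room temperature.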

A short description of assay [10]: qHTS assay for small molecule activators of the nuclear factor-kappa B (NF-kB) signaling pathway (AID 651749; active = well fitted activation curve with a large enough effect in the signal ratio; the % refers to the signal ratio; note: % of control where 0% means no effect). The conditions noted are these: NF-kB-bla ME-180 cells, beta-lactamase FRET ratio, 16 h; activation: stronger effect = higher value. In outline:
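ME-180 cells stably carrying a beta-lactamase reporter under an NF-kB response element were exposed to compound or DMSO vehicle for 16 hr at 37C, 5% CO2. Pathway activation was read by FRET, since reporter expression disrupts FRET.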

A short description of assay [11]: qHTS assay for environmental chemicals that activate the Aryl hydrocarbon Receptor (AhR) signaling pathway (AID 651777; active = well fitted curve in the direction sought with a large enough effect; an effect the other way counts as inactive or inconclusive; note: nearly all actives have a fitted effect of over 15% in size; note: potency is the fitted concentration of half-maximal effect; for activation: % of control where 0% means no effect). The settings on record: 1A2-DRE human hepatoma cells, luciferase, 24 h; activation: stronger effect = higher value. An outline of the steps: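 1A2-DRE human hepatoma reporter line; 1,200 cells/well; cmpd or DMSO 24 h, 37 C/5% CO2; One-Glo 30 min RT; luciferase lum.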

The nature of assay [12]: qHTS assay for small molecule agonists of the antioxidant response element (ARE) signaling pathway measured by Nrf2-dependant transcriptional activity (AID 720636; active = well fitted curve in the direction sought with a large enough effect in the repeat runs; an effect the other way counts as inactive or inconclusive;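 note: HepG2 cells with an ARE-driven luciferase reporter; % of control where 0% means no effect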). The settings on record: ARE-luc HepG2, Nrf2 luciferase reporter, 16 h; series mostly up to 92.4 µM. An outline of the steps:
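Cells: ARE-luc HepG2 with Nrf2-responsive luciferase. Medium contained 1% dialyzed FBS. Compound exposure lasted 16 hr at 37 C and 5% CO2, followed by ONE-Glo luciferase detection.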

Assay [13] can be described thus: qHTS assay for small molecule agonists of the antioxidant response element (ARE) signaling pathway measured by Nrf2-dependant transcriptional activity - cell viability counter screen (AID 720653; active = well fitted curve in the direction sought with a large enough effect in the repeat runs; an effect the other way counts as inactive or inconclusive; note: % is set by controls: 0 for no effect and ±100 for the full control effect). The settings on record: ARE-bla HepG2 viability, CellTiter-Glo ATP luminescence, 16 h; max response: stronger effect = lower value. An outline of the steps:
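ARE-bla HepG2 cells (2,000/well) rested 5 hrs at 37C/5% CO2, then exposed to compounds in DMSO for 16 hrs. Viability was read in the same wells as intracellular ATP by luminescence, 30 min at room temperature after reagent addition.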

The nature of assay [14]: qHTS assay for cell viability of HEK293 cells (AID 743288; active = well fitted curve in the direction sought with a large enough effect; an effect the other way counts as inactive or inconclusive; note: % is set by controls: 0 for no effect and ±100 for the full control effect; nearly all actives have a fitted effect of over 50% in size). The settings on record: ATP luminescence (CellTiter-Glo), 18 h; max response: stronger effect = lower value. An outline of the steps:
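Total intracellular ATP, measured with a luciferase-coupled reagent, indicates the number of viable HEK293 cells. Exposure to test chemicals lasts 18 h at 37 C in 1,536-well format at 2,000 cells/well.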

Assay [15] has as its target Nuclear receptor subfamily 1 group I member 2 (Rattus norvegicus) (UniProt Q9R1A7). As to the kind of experiment: qHTS assay for small molecule activators of the rat pregnane X receptor (rPXR) signaling pathway (AID 651751; call rule not given here; note: 0% is about no effect). The settings on record: rPXR reporter cells, luciferase (One-Glo), 24 h.
Assay [16] can be described thus: qHTS assay for small molecule activators of the human pregnane X receptor (PXR) signaling pathway (AID 720659; call rule not given here; note: 0% is about no effect). The conditions noted are these: DPX-2 HepG2 CYP3A4-luciferase, 24 h; series mostly up to 92.3 µM.
Assay [17] addresses Peroxisome proliferator-activated receptor alpha (Homo sapiens) (UniProt Q07869). In words: qHTS assay for small molecule agonists of the peroxisome proliferator-activated receptor alpha (PPARalpha) signaling pathway (AID 651778; active = well fitted curve in the direction sought with a large enough effect; an effect the other way counts as inactive or inconclusive; note: % of control where 0% means no effect). The conditions noted are these: PathHunter PPARalpha complementation, chemiluminescence, 6 h; max response: stronger effect = higher value. In outline:
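Cells plated at 2,000/well and held overnight at 37 C, 5% CO2, then compound added by pin tool for 6 hr; after PathHunter detection reagent and 60 min at room temperature, chemiluminescence from enzyme complementation was read.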

Assay [18] in a line: qHTS assay for cell viability of the p53RE-bla HCT-116 cell line (AID 743292; active = well fitted curve in the direction sought with a large enough effect; an effect the other way counts as inactive or inconclusive; note: nearly all actives have a fitted effect of over 55% in size; note: potency is the fitted concentration of half-maximal effect). The conditions noted are these: p53RE-bla HCT-116 viability, ATP luminescence, 16 h; series mostly up to 95 µM. In outline: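 HCT-116 p53RE-bla cells seeded 4,000/well; 5 h at 37 C; compound (DMSO) added; 16 h at 37 C; CellTiter-Glo added, 30 min RT; luminescence read.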
Assay [19] is described as follows: qHTS assay for small molecule antagonists of peroxisome proliferator-activated receptor delta signaling (AID 588535; active = well fitted inhibition curve with a large enough effect in the signal ratio, with a control signal flat, not every such curve was filed as active; the % refers to the signal ratio;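 for max response: cells co-treated with a PPAR-delta agonist as stimulator during compound exposure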). The settings on record: HEK293T PPARd-UAS-bla, beta-lactamase FRET ratio, 18 h; 460 nm channel. In outline: (§2)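 GeneBLAzer PPAR-delta-UAS-bla HEK293T cells in medium with 2% charcoal/dextran FBS were preincubated 5 hrs at 37 C, then given compounds, incubated 18 hrs at 37 C, and read by CCF4 beta-lactamase fluorescence; IC50 from Hill fits.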

Assay [20] has as its target Peroxisome proliferator-activated receptor delta (Homo sapiens) (UniProt Q03181). The description is as above. The conditions noted are these: HEK293T PPARd-UAS-bla, beta-lactamase FRET ratio, 18 h; series mostly up to 76.7 µM. In outline:
as §2

Sequence of Peroxisome proliferator-activated receptor alpha (Homo sapiens) (Q07869 whole entry, looked up): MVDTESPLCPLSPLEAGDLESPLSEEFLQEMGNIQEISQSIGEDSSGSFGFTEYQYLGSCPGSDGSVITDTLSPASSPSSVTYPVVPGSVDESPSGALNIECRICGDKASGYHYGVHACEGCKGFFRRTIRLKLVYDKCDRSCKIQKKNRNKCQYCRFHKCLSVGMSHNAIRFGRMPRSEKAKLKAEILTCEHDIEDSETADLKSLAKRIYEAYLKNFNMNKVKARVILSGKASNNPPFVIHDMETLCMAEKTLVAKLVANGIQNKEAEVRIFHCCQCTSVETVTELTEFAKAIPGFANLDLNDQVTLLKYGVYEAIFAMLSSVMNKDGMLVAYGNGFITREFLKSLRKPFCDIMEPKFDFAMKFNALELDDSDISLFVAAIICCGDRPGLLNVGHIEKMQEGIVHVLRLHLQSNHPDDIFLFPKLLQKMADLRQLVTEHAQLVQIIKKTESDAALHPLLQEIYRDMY
Sequence of Peroxisome proliferator-activated receptor delta (Homo sapiens) (Q03181 whole entry, looked up): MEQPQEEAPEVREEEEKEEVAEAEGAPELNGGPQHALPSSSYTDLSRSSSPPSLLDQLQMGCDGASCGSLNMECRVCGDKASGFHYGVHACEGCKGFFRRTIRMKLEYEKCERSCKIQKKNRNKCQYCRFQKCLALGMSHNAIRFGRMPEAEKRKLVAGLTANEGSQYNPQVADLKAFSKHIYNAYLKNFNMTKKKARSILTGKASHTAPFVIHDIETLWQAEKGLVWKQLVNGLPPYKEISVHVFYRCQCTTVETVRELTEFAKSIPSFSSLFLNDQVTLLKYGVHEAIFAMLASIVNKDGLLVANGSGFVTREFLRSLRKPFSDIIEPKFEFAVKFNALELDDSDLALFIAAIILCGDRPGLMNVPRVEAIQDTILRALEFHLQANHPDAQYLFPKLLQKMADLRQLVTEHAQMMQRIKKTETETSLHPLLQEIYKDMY
Sequence of Thyroid hormone receptor beta (Homo sapiens) (P10828 whole entry, looked up): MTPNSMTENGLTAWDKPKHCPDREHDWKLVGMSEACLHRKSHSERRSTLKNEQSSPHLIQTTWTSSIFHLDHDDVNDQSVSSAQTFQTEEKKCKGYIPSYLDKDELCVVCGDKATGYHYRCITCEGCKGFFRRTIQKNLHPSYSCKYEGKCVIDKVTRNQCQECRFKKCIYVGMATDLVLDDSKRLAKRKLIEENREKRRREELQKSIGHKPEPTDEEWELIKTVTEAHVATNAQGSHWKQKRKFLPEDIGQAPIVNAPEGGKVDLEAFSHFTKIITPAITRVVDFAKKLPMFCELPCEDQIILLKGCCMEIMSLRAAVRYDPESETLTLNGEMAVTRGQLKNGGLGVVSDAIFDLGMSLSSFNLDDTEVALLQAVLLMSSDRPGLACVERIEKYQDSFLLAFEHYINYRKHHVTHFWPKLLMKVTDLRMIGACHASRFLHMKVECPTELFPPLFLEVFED
Sequence of Vitamin D3 receptor (Homo sapiens) (P11473 whole entry, looked up): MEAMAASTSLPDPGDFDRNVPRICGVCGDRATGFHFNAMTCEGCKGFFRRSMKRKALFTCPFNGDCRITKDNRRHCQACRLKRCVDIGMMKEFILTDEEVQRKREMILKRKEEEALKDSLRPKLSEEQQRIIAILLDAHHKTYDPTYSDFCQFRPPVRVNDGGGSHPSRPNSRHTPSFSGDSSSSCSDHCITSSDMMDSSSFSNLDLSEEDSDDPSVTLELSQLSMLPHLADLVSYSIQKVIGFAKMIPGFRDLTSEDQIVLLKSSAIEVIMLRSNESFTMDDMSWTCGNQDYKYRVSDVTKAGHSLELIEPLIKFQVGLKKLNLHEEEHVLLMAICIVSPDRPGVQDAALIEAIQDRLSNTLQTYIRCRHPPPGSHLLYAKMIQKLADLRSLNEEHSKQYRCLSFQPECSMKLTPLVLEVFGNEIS
Sequence of Nuclear receptor subfamily 1 group I member 2 (Rattus norvegicus) (Q9R1A7 whole entry, looked up): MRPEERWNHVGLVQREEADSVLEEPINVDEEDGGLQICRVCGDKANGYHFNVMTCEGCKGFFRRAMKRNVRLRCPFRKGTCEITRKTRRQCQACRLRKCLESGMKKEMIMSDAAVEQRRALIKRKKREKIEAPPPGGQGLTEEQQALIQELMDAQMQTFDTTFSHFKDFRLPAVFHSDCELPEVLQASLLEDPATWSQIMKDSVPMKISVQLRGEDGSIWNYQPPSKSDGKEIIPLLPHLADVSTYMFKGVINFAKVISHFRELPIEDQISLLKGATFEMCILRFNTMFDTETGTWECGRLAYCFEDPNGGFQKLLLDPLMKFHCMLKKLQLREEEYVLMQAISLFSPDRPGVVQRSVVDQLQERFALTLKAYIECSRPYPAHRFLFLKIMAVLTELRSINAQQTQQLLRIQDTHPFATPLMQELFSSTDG

On to `COC(=O)c1ccc(CNS(C)(=O)=O)cc1S(=O)(=O)NC(=O)Nc1nc(OC)cc(OC)n1`, for which the activation is -4.55% (inactive) in assay [1], -5.96% (inactive) in assay [9], 1.5% (inactive) in assay [10] and -2.23% (inactive) in assay [11]. The Potency entry in assay [2], in assay [3], in assay [5], in [6] and in [12] was “inactive” throughout. The outcome in [4] and in assay [16] was inactive. The max response was -12.9% in assay [7]; 13.2% (inactive) in assay [8]; 12.1% (inactive) in [13]; 10.3% (inactive) in assay [14]; -5.5% (inactive) in [15].

`O=C(O)c1cc(O)c2ccccc2c1O`: the activation in assay [1] was -13.3% (inactive). Moreover, the Potency in assay [2] is 44.7 µM (active); in assay [11], 14.1 µM (active); in [18], 39.8 µM (active). In addition, the Potency result in assay [6] was “inactive”. Also, the max response is -7.87% (inactive) in assay [17] and 5.84% (inactive) in assay [15].

Turning to `CCCCCCCCCCCCCCC`, the results for the activation in assay [1] and in assay [10] were -6.59% (inactive) and -1.21% (inactive), respectively. The Potency result in assay [2], in assay [20], in [6] and in assay [12] was “inactive” throughout. Also, the max response in assay [19] is -0.185%; in assay [7], -8.06%; in assay [8], -6.6% (inactive); in assay [17], -1.61% (inactive); in [13], 10.3% (inactive); in [14], -6.32% (inactive). Also, in assay [15], the max response was -4.43% (inactive). Besides, the result in assay [4] and in assay [16] was inactive.

`CCCCCCCC/C=C\CCCCCCCCO`: the figures for the activation in [1], in assay [10] and in assay [11] were -0.954% (inactive), -1.39% (inactive) and 0.617% (inactive), respectively. Moreover, the Potency result in assay [2], in assay [20], in [5], in assay [6], in assay [12] and in assay [18] was “inactive” each time. Besides, the max response was 8.68% in assay [19]; 0.0391% in assay [7]; 6.68% (inactive) in assay [8]; -11.8% (inactive) in assay [14]; -0.215% (inactive) in assay [15]. The outcome in assay [4] was inactive.

In the case of `O=[N+]([O-])c1ccc(O)cc1C(F)(F)F`, the activation in assay [1] was -7.74% (inactive); in assay [11] it was 14.2% (inactive). Also, the results for the max response in assay [19], in assay [7] and in assay [17] were -4.35%, 6.72% and -8.59% (inactive), respectively. The Potency result in assay [20], in assay [3], in assay [6], in [12] and in [18] was “inactive” each time. Further, the outcome in assay [4] and in assay [16] was inactive. Moreover, in assay [9], the Potency is 31.6 µM (active).

For `CC(C)(N=C=O)c1cccc(C(C)(C)N=C=O)c1`, the activation is 9.9% (inactive) in assay [1], -0.946% (inactive) in [10] and 0.551% (inactive) in [11]. For the same compound, the Potency result in assay [2], in assay [20], in assay [3], in [5], in assay [6] and in assay [12] was “inactive” each time. Moreover, the Potency entry in assay [18] was “inactive”. Also, the max response is 9.94% in assay [19]; -4.03% in [7]; -29.1% (inactive) in assay [8]; -1.39% (inactive) in [17]; -5.26% (inactive) in [13]; -12% (inactive) in assay [14]. For the same compound, the max response in assay [15] is 4.49% (inactive). Moreover, the result in assay [4] was inactive.
